Compound activity from PubChem BioAssay.
Most compounds without a hit are left out; they make up all but 0.93% or so of the library.
RPL19A-GFP yeast = yeast TOR pathway RPL19A-GFP modulation; S. cerevisiae RPL19A-GFP strain, flow cytometry, 3 h; stronger effect = lower value; percent response vs DMSO, % at 10 µM; AID 2025; actives 0.3% (n = 330,000);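 active means percent response vs DMSO below 50%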;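 further: median channel GFP fluorescence of the barcoded RPL19A-GFP strain; ratio of sample median GFP to plate DMSO average so 100% = DMSO; lower means less RPL19A-GFP as with rapamycin TOR inhibition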
MEP2-GFP yeast = alters MEP2-GFP fluorescence in TOR pathway yeast screen; S. cerevisiae MEP2-GFP strain, flow cytometry GFP, 3 h; 100% = DMSO control level; actives 0.51% (n = 330,000); GFP response vs DMSO, % at 10 µM; AID 2016;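 active means GFP response versus DMSO above a set limit, roughly screen mean plus 3 SD, cut at about 180% in these data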;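 further: median GFP fluorescence of the barcode-gated MEP2-GFP cells per well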
LAP4 TOR yeast = yeast TOR pathway LAP4-GFP modulation. S. cerevisiae LAP4-GFP multiplex, flow cytometry GFP, 3 h; median GFP as percent of DMSO wells. GFP response vs DMSO, % at 10 µM. actives 0.34% (n = 320,000). AID 2023;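 active means GFP response vs DMSO above a set limit, about the screen mean plus 3 SD, cut at about 150% in these data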
CIT2-GFP yeast = alters CIT2-GFP fluorescence in TOR pathway yeast screen. GFP response vs DMSO, % at 10 µM. S. cerevisiae CIT2-GFP strain, flow cytometry, 3 h; 100 means same as DMSO wells. actives 0.065% (n = 320,000);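 active means GFP response relative to DMSO above a set limit, near the screen mean plus 3 SD, cut at about 150% in these data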;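 further: ratio of well median GFP fluorescence to mean of DMSO wells on the plate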
AGP1 TOR yeast = yeast TOR pathway AGP1-GFP modulation; actives 0.02% (n = 320,000); S. cerevisiae AGP1-GFP multiplex flow cytometry, 3 h; GFP as percent of DMSO wells; GFP response vs DMSO, % at 10 µM;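 active means GFP response relative to DMSO above a set limit, near screen average plus 3 SD, cut at about 150% in these data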;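 further: median GFP channel fluorescence of the gated AGP1 strain per well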
LAP4 cherry2 = reconfirmed LAP4-GFP TOR pathway modulator in yeast | S. cerevisiae LAP4-GFP strain, flow cytometry GFP, 3 h | actives 20% (n = 590) | shares compounds with LAP4 TOR yeast | GFP response vs DMSO, % at 10 µM;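 active means GFP signal as percent of the solvent control above about 150%, meaning raised reporter expression, limit read from the data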;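 further: ratio of well median GFP fluorescence to plate DMSO mean so 100% = DMSO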
MEP2 cherry2 = reconfirmed MEP2-GFP TOR pathway modulator in yeast; actives 10% (n = 590); shares compounds with LAP4 TOR yeast; GFP response vs DMSO, % at 10 µM; S. cerevisiae MEP2-GFP strain, flow cytometry GFP, 3 h;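 active means GFP signal above 150% of the solvent control wells, that is a rise of more than half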;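 further: median channel GFP fluorescence of all gated yeast cells per well; ratio of median GFP to plate DMSO average so 100% = DMSO level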
RPL19A-GFP pick2 = second confirmation of modulators of TOR reporter RPL19A-GFP in yeast; shares compounds with LAP4 TOR yeast; S. cerevisiae RPL19A-GFP strain, flow cytometry GFP, 3 h; stronger effect = lower value; 100% means same as DMSO wells; GFP response vs DMSO, % at 10 µM; actives 3% (n = 590); AID 2623;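 active means under 65% GFP response relative to DMSO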;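 further: median GFP channel fluorescence per well over the all cells gate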
CIT2 GFP CP2 = reconfirmed modulator of CIT2-GFP TOR reporter in yeast. shares compounds with LAP4 TOR yeast. S. cerevisiae CIT2-GFP strain, flow cytometry GFP, 3 h; DMSO control wells read 100%. GFP response vs DMSO, % at 10 µM. actives 8% (n = 590);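 active means GFP response vs DMSO above about 150%, limit read from the data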;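 further: median green fluorescence per well over all gated yeast cells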
AGP1 GFP CP2 = reconfirmed modulator of AGP1-GFP TOR reporter in yeast; shares compounds with LAP4 TOR yeast; S. cerevisiae AGP1-GFP strain, flow cytometry GFP, 3 h; percent response vs DMSO, % at 10 µM; 590 tested, under 10 active;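 active means over 150 percent of DMSO response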;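 further: median GFP channel fluorescence over all cells without mother daughter split; sample median GFP divided by mean DMSO control so 100% equals DMSO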
s288c autofluor = counter-screen for compound autofluorescence in yeast s288c cells. shares compounds with LAP4 TOR yeast. S. cerevisiae s288c, 520 nm autofluorescence, flow cytometry, 3 h; stronger effect = higher value; zero means same as solvent-only cells. fluorescence change (kMESF span) at 33 µM. 610 tested, under 10 active. AID 2757;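 active means fluorescence span over the dose series, or activity score, above about 33, limit read from the data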
s288c autofl DR = counter-screen for autofluorescence of TOR hits in yeast s288c; 110 tested, under 10 active; fluorescence change (span) at 33 µM; shares compounds with LAP4 TOR yeast; S. cerevisiae s288c parental, compound autofluorescence, flow cytometry, 3 h;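 active means fluorescence change span, or the activity score built from it, above 25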
TORC1 bypass = wildtype yeast growth loss with TORC1 bypass cells unaffected; S. cerevisiae BY4741 spot growth rating, 48-72 h; stronger effect = lower value; 120 tested, under 10 active; shares compounds with LAP4 TOR yeast; AID 504456; growth rating (0-3) at 30 µM;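 active means growth rating at most 1 for wild type yeast while the TORC1 bypass strain still grows fully, rated 3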
The depositor's hits bear a star; . = no result given.

SMILES	RPL19A-GFP yeast	MEP2-GFP yeast	LAP4 TOR yeast	CIT2-GFP yeast	AGP1 TOR yeast	LAP4 cherry2	MEP2 cherry2	RPL19A-GFP pick2	CIT2 GFP CP2	AGP1 GFP CP2	s288c autofluor	others
C[C@H]1C[C@@H](C)C(=O)[C@@H]([C@H](O)CC2CC(=O)NC(=O)C2)C1	57	81	137	44	53	129	159*	74	88	74	1.3	s288c autofl DR=0.51;TORC1 bypass=0
O=c1oc2ccccc2c(O)c1[C@H]1c2ccc(O)cc2Oc2c1c(=O)oc1ccccc21	98	92	243*	60	61	.	.	.	.	.	0
N#C/C(N)=C(/N)C#N	102	95	108	84	104	.	.	.	.	.	.
Fc1ccc(C(OCCN2CCN(CCCc3ccccc3)CC2)c2ccc(F)cc2)cc1	76	99	208*	87	88	103	105	98	107	101	.
CCN1CCN(c2ccc(N)cc2)CC1	88	90	95	89	97	.	.	.	.	.	.
C/C=C/CC#N	94	88	94	87	93	.	.	.	.	.	.
CSc1nc(N)c(N=Nc2ccc([As](=O)(O)O)cc2)c(=O)[nH]1	104	104	100	102	101	.	.	.	.	.	.
CC1(C)OC(c2ccccc2)=C/C(=C/C=C2C(=O)NC(=S)NC2=O)O1	92	126	179*	.	75	.	.	.	.	.	4.5
Nc1ccc2ccc3cccc[n+]3c2c1	119	224*	148	191*	111	.	.	.	.	.	15
O=C(CCCOc1ccc(Cl)cc1Cl)N1CCC2(CC1)OCCO2	99	109	107	91	98	.	.	.	.	.	.
COC(=O)C1=C(c2ccc3ccccc3c2)C[C@@H]2CC[C@H]1N2C(=O)NC(C)C	96	94	99	98	100	.	.	.	.	.	.
CN(C)C(=S)SSC(=S)N(C)C	94	92	201*	71	76	129	106	95	110	93	.
C=C1C(=O)O[C@@H]2C[C@@H](C)[C@H]3C=CC(=O)[C@]3(O)C[C@@H]12	99	207*	91	54	26	102	103	99	100	99	.
CCOc1ccc(N2C(=O)/C(=C\c3cccs3)C(=O)NC2=S)cc1	52	83	103	45	62	168*	131	70	75	71	-0.4
C=C1C(O)[C@@H]2O[C@]3(CC[C@H](/C=C/C(C)[C@@H]4CC(C)=CC5(O[C@H](C[C@@](C)(O)C(=O)O)CCC5O)O4)O3)CC[C@H]2O[C@@H]1C(O)CC(C)[C@H]1OC2(CCCCO2)CCC1C (stereo partly specified)	98	84	267*	50	80	268*	125	124	86	103	0.4
O=C1NC(=O)C(=Cc2ccc(SC3CCCCC3)o2)C(=O)N1	61	84	142	53	52	120	135	68	76	69	.
NS(=O)(=O)c1ccc(-c2ccc(C=C3C(=O)NC(=O)NC3=O)o2)cc1	90	104	113	88	81	.	.	.	.	.	.
C[n+]1c(-c2ccccc2)c2cc(N)ccc2c2ccc(N)cc21	93	96	90	85	82	.	.	.	.	.	.
NC1=C([N+](=O)[O-])C(c2ccc3c(c2)OCO3)c2c(c3ccccc3oc2=O)O1 (stereo unspecified)	99	104	105	96	100	.	.	.	.	.	.
CCN1CCN(c2ccc(N)cc2C)CC1	61	140	97	100	71	100	103	100	103	99	.
Cc1ccc(NP(=O)(c2ccccc2)c2nc3ccccc3s2)cc1 (stereo unspecified)	108	105	83	108	94	.	.	.	.	.	.
CCNc1cc(N2CCNCC2)ccc1[N+](=O)[O-]	101	117	110	.	108	.	.	.	.	.	.
CCOc1ccc(N2C(=O)/C(=C/c3ccco3)C(=O)NC2=S)cc1	95	99	123	95	89	.	.	.	.	.	.
CCC(Oc1cc(Cl)ccc1Cl)C(=O)N1CCC2(CC1)OCCO2 (stereo unspecified)	108	121	103	167*	122	98	102	100	101	102	.
